Experimental findings from PubChem BioAssay (Tox21) are described below.

The target of test [1] is Progesterone receptor (Homo sapiens) (UniProt P06401). Kind of test: qHTS assay to identify small molecule agonists of the progesterone receptor (PR) signaling pathway (AID 1346784; calls by dose curve; also: nearly all actives have a fitted effect of over 30% in size). A digest of the protocol: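 Compounds were tested for PR agonism in HEK 293T cells bearing a beta-lactamase gene under UAS control. Treatment lasted 16 hr at 37C; signal came from fluorescence of a FRET substrate.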
Chain of Progesterone receptor (Homo sapiens) (P06401 whole entry, looked up): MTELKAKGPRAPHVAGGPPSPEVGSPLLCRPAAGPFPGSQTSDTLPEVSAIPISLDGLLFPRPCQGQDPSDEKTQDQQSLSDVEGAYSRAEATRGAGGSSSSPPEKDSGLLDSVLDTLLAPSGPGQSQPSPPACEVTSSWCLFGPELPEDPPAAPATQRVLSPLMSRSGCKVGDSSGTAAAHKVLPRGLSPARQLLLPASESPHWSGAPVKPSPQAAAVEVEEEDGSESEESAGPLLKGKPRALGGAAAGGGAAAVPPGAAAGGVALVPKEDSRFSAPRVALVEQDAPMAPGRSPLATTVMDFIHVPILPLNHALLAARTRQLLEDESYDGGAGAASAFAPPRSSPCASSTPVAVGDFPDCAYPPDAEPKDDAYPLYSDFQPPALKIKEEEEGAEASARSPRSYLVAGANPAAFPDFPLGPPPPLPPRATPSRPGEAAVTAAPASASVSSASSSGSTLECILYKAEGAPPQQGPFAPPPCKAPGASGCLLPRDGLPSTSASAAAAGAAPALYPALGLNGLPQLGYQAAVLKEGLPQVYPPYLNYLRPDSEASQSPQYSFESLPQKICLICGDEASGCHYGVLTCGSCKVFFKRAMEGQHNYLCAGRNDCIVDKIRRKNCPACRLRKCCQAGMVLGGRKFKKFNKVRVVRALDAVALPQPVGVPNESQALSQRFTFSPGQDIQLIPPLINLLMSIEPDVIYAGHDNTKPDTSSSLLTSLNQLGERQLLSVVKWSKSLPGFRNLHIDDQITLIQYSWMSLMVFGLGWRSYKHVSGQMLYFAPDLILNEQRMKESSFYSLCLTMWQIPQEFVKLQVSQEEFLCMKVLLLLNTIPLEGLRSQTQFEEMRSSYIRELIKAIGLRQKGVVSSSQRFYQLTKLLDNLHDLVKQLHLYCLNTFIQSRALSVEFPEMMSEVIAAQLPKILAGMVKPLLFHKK

For test [2] the target is unchanged. Kind of test: qHTS assay to identify small molecule antagonists of the progesterone receptor (PR) signaling pathway (AID 1346795; active = well fitted inhibition curve with a large enough effect in the signal ratio in the repeat runs, not every such curve was filed as active; the % refers to the signal ratio). The essentials: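 In HEK293T cells bearing the PR-UAS-bla reporter, compound effects on promegestone-driven (1 nM) beta-lactamase expression are assessed after 16 hr using a fluorescent FRET substrate incubated 2 hr at room temperature.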

Test [3] in a line: qHTS assay to identify small molecule antagonists of the progesterone receptor (PR) signaling pathway - cell viability counter screen (AID 1346798). Also: series mostly up to about 92 µM; nearly all actives have a fitted effect of over 50% in size. The essentials: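 Following a 4 hr attachment, PR-UAS-bla HEK293T cells in charcoal-stripped FBS medium were exposed to compounds with R5020 for 16 hr; CellTiter-Glo was added and luminescence read after 30 min at room temperature.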
On the technique in general: qHTS replaces the single test concentration by a dilution series.

Test [4] can be described thus: qHTS assay to identify small molecule agonists of the progesterone receptor (PR) signaling pathway - cell viability counter screen (AID 1346799; calls by dose curve; also: nearly all actives have a fitted effect of over 45% in size). A digest of the protocol:
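Here, 3,000 PR-UAS-bla HEK293T cells per well were treated with compounds for 16 hr after a 6 hr preincubation at 37C and 5% CO2; cell viability is the CellTiter-Glo luminescence signal.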

The nature of test [5]: qHTS assay to identify small molecule antagonists of the TGF-beta/Smad signaling pathway - cell viability counter screen (AID 1346824). Also: nearly all actives have a fitted effect of over 50% in size. The essentials:
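Cytotoxicity counter-screen run in the same wells as the beta-lactamase Smad reporter read: CellTiter-Glo luminescence after 30 min at room temperature. HEK 293T SBE-bla cells had 5 hr compound exposure at 37 C with TGF-beta1 (0.25 ng/mL stock).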

The nature of test [6]: qHTS assay to identify small molecule agonists of the TGF-beta/Smad signaling pathway - cell viability counter screen (AID 1346829). Also: top concentration of the series differs between compounds; nearly all actives have a fitted effect of over 45% in size. The essentials: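 Luminescence from CellTiter-Glo, read after a 30 min room-temperature incubation, gives cell viability of SBE-bla HEK 293T cells treated 5 hr with compounds at 37 C.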
Test [7] is described as follows: Human pregnane X receptor (PXR) small molecule agonists, qHTS cell viability counter screen (AID 1346977). Also: nearly all actives have a fitted effect of over 50% in size. Also: potency is read from the fitted curve at half-maximal effect. The essentials:
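Tox21 qHTS format; PXR-Luc HepG2, 2,000/well, charcoal-stripped FBS 5%. Cpd exposure 24hr. Read: CellTiter-Fluor fluorescence, multiplexed with luciferase.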

Test [8] is described as follows: Caspase-3/7 induction in HepG2 cells by small molecules, qHTS assay (AID 1346978). Also: nearly all actives have a fitted effect of over 15% in size. Also: potency is read from the fitted curve at half-maximal effect. A digest of the protocol: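 Caspase-3/7 induction was measured by Caspase-Glo 3/7 luminescence (30 min, room temperature) after a 17 hr compound exposure of wild-type HepG2 cells seeded at 2,000 per well and pre-incubated 5 hr.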
A short description of test [9]: Caspase-3/7 induction in CHO-K1 cells by small molecules, qHTS assay (AID 1346980). Also: nearly all actives have a fitted effect of over 15% in size. Also: potency is read from the fitted curve at half-maximal effect. A digest of the protocol: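 Luminescent Caspase-Glo 3/7 read (30min, room temperature) quantified apoptosis induction. Cells were wild-type CHO-K1, treated with compound for 17hr at 37 C and 5% CO2.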
The nature of test [10]: Caspase-3/7 induction in HepG2 cells by small molecules, qHTS cell viability counter screen (AID 1346981). Also: nearly all actives have a fitted effect of over 30% in size. Also: potency is read from the fitted curve at half-maximal effect. The essentials: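 Fluorescence read-out of live-cell protease activity (CellTiter-Fluor) after 1 hr with reagent. This was measured in the same wells as the caspase-3/7 luminescence, on HepG2 cells exposed to DMSO-dissolved compounds for 16 hr at 37 C.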
Test [11] concerns the target Nuclear receptor subfamily 1 group I member 2 (Homo sapiens) (UniProt O75469). Kind of test: Human pregnane X receptor (PXR) small molecule agonists, qHTS assay (AID 1346982). Also: nearly all actives have a fitted effect of over 35% in size. Also: potency is read from the fitted curve at half-maximal effect. A digest of the protocol:
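HepG2 PXR-Luc reporter line, 5% charcoal-stripped FBS; 5 hr pre-incubation, compound (DMSO) 24 hr at 37 C/5% CO2; ONE-Glo 30 min RT; luminescence read-out.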

The target of test [12] is Cytochrome P450 2D6 (Homo sapiens) (UniProt P10635). Description: Cytochrome P450 Family 2 Subfamily D Member 6 (CYP2D6) small molecule antagonists: luciferase reporter qHTS assay (AID 1671196). Also: series mostly up to about 120 µM; nearly all actives have a fitted effect of over 50% in size. A digest of the protocol:
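Luminogenic proluciferin substrate, CYP2D6 enzyme; 10 min RT preincubation with compound, NADPH regeneration system added, 1 h RT. Stop/detection reagent, 20 min RT, luminescence read (RLU). Signal proportional to CYP activity.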
In general terms: Reporter assays use an easily measured gene product as a stand-in for the process of interest.

The nature of test [13]: qHTS assay to identify small molecule agonists of the estrogen receptor alpha (ER-alpha) signaling pathway in the presence of an antagonist - cell viability counter screen (AID 1259386). Also: nearly all actives have a fitted effect of over 30% in size. Also: potency is read from the fitted curve at half-maximal effect. A digest of the protocol: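 Read-out: CellTiter-Fluor fluorescence after 1hr reagent incubation, measured in the same wells as the luciferase readout. VM7Luc4E2 cells were exposed to 15 compound concentrations with 10.0nM ICI-182,780 for 22hr at 37C.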

A short description of test [14]: qHTS assay to identify small molecule agonists of the TGF-beta/Smad signaling pathway (AID 1346859; active = well fitted activation curve with a large enough effect in the signal ratio in the repeat runs, not every such curve was filed as active; the % refers to the signal ratio; also: series mostly up to about 77 µM). The essentials: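 Each well held 4,000 SBE-bla HEK 293T cells incubated overnight before compound addition; 5 hr later the cleavable FRET substrate went on for 2 hr at room temperature, and fluorescence was read at two emissions.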
The target of test [15] is Thyrotropin-releasing hormone receptor (Homo sapiens) (UniProt P34981). Kind of test: qHTS assay to identify small molecule antagonists of the thyrotropin-releasing hormone receptor (TRHR) signaling pathway (AID 1346877; active = well fitted inhibition curve with a large enough effect in the repeat runs, not every such curve was filed as active; also: series mostly up to about 51 µM). The essentials: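 HEK293/TRHR cells, 18 h, 37 °C; Ca2+ dye 2 h; cpd 5 min RT; TRH 1 nM final; fluorescence read 3 min, 1 s intervals; 15 concs, triplicate.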
Chain of Thyrotropin-releasing hormone receptor (Homo sapiens) (P34981 whole entry, looked up): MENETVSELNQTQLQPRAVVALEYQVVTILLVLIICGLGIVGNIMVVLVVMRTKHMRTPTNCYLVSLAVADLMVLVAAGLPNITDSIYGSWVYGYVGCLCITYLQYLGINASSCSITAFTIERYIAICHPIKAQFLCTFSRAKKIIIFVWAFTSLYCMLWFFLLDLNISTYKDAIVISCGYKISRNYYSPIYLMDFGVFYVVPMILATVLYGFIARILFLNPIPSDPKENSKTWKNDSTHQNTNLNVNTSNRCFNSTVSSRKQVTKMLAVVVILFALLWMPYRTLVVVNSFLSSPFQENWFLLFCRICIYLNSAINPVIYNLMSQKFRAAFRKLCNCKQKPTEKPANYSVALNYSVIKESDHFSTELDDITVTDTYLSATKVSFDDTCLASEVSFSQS

Test [16] has the same target. Kind of test: qHTS assay to identify small molecule agonists of the thyrotropin-releasing hormone receptor (TRHR) signaling pathway (AID 1346891; calls by dose curve; also: series mostly up to about 58 µM). A digest of the protocol:
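Screening of agonists relied on calcium signalling in HEK293 cells expressing human TRHR: dye loading 2 h at 37 °C preceded compound addition and a 3-min fluorescence time course.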

Test [17] is described as follows: Caspase-3/7 induction in CHO-K1 cells by small molecules, qHTS cell viability counter screen (AID 1346979). Also: nearly all actives have a fitted effect of over 35% in size. Also: potency is read from the fitted curve at half-maximal effect. A digest of the protocol: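 CellTiter-Fluor viability check, qHTS format: wild-type CHO-K1, 16hr compound treatment, 1hr reagent incubation, fluorescence read.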
Test [18] deals with Nuclear receptor subfamily 1 group I member 2 (Homo sapiens) (UniProt O75469). Kind of test: CYP3A4 induction through human pregnane X receptor (PXR) by small molecules, qHTS assay (AID 1346984). Also: nearly all actives have a fitted effect of over 40% in size. The essentials:
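HepG2-derived DPX-2 line carrying PXR plus a CYP3A4-promoter luciferase reporter; cells plated 5 hr, compound-exposed 24 hr at 37C. CYP3A4 activity probed with 3uM (final) Luciferin-IPA for 3hr, then luciferase read after One-Glo.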

Test [19] has the same target. Kind of test: Human pregnane X receptor (PXR) activation by small molecules, qHTS assay (AID 1346985). Also: nearly all actives have a fitted effect of over 40% in size. The essentials:
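DPX-2 cells (HepG2 co-transfected with a PXR response element and a CYP3A4-promoter luciferase construct) were seeded at 2,000 per well, rested 5 hr at 37C, then exposed to DMSO-dissolved compounds for 24 hr. Activation was read as luciferase luminescence.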

Values without a mark were called inactive. Inconclusive results are not listed. Calls of active or inactive are those of the source. Unless noted, calls follow the shape of the dose curve; as a rule, active = well fitted curve in the direction sought with a large enough effect in the repeat runs; inconclusive = weak or mixed curves; inactive = no such curve, though single readings can be large; an effect the other way counts as inactive or inconclusive.

Chain of Cytochrome P450 2D6 (Homo sapiens) (P10635 whole entry, looked up): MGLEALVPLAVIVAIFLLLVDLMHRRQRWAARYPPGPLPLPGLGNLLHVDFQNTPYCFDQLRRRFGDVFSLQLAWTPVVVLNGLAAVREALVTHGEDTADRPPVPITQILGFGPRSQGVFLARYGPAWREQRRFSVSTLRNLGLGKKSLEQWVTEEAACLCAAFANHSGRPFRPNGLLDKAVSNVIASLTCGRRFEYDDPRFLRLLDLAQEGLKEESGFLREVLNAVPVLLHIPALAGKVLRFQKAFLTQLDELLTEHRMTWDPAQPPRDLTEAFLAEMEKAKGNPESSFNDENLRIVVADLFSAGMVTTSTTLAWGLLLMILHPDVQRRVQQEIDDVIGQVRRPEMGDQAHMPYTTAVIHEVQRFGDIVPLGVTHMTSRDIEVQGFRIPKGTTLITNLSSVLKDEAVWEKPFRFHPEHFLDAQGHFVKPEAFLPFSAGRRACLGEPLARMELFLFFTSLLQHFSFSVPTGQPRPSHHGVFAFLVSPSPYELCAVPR
Chain of Nuclear receptor subfamily 1 group I member 2 (Homo sapiens) (O75469 whole entry, looked up): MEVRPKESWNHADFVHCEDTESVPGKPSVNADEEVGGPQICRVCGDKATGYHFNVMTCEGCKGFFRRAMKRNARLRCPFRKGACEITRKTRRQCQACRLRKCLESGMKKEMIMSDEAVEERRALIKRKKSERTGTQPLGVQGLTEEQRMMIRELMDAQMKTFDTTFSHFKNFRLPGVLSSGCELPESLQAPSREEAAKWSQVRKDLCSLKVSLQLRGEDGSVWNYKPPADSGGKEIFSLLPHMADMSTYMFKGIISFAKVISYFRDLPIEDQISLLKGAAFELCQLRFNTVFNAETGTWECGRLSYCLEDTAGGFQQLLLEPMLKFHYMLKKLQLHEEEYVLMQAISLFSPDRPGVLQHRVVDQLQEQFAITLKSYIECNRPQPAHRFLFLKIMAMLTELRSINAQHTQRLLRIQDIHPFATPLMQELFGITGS

`CC(=O)Nc1ccc(C)cc1C`: the Potency entry in test [1], in test [2], in test [3], in test [4], in [5] and in [6] was “inactive” throughout. Besides, the Potency entry in [7], in [8], in test [9], in test [10], in test [11] and in test [12] was “inactive” throughout.
For the molecule `C[C@@H](O)[C@H]1C(=O)N2C(C(=O)O)=C([C@H]3CCCO3)S[C@H]12`, the Potency entry in test [13], in [3], in test [4], in test [5], in [6] and in test [14] was “inactive” in each case. In addition, the Potency entry in test [16], in test [7], in test [8], in [17], in [9] and in test [10] was “inactive” in each case. Further, the Potency result in test [11], in test [18], in test [19] and in test [12] was “inactive” each time. Further, in [15], the molecule was called inactive.
With `O=C1CCCCCCCCCCOCCCCO1`, the Potency entry in test [1], in test [2], in [3], in test [4], in test [5] and in test [6] was “inactive” in each case. The Potency entry in test [16], in test [7], in [8], in test [10], in test [11] and in test [12] was “inactive” in each case. Moreover, the call in test [15] was inactive.
On to `CN1CC(=O)N2[C@H](c3ccc4c(c3)OCO4)c3[nH]c4ccccc4c3C[C@@H]2C1=O`, for which the Potency result in [1], in [2], in test [3], in test [4], in test [5] and in [6] was “inactive” in each case. The Potency entry in test [14], in test [16], in [7], in [8], in test [9] and in test [12] was “inactive” each time. Also, the result in test [15] was inactive.
Regarding `OC(CCN1CCCC1)(c1ccccc1)C1CCCCC1` (stereo not drawn), the Potency entry in test [13], in test [3], in [4], in test [5], in [6] and in test [14] was “inactive” each time. In addition, the Potency result in test [16], in test [8], in [17], in test [9] and in test [10] was “inactive” in each case. The outcome in [15] was inactive.
On to `CC(C)C[C@H](NC(=O)[C@H](CCc1ccccc1)NC(=O)CN1CCOCC1)C(=O)N[C@@H](Cc1ccccc1)C(=O)N[C@@H](CC(C)C)C(=O)[C@@]1(C)CO1`, for which the Potency result in test [13], in [3], in test [5], in test [6], in test [16] and in test [12] was “inactive” in each case. For the same molecule, in test [15], the outcome was inactive. Also, the Potency was 0.075 µM (active) in test [7]; 0.266 µM (active) in [8]; 0.0944 µM (active) in test [17]; 0.0473 µM (active) in test [9]; 0.0376 µM (active) in test [11].
For `CCc1ccccc1`, the Potency entry in [13], in [3], in test [4], in test [5], in [6] and in test [14] was “inactive” throughout. The Potency result in test [16], in test [7], in [8], in test [17], in test [9] and in test [10] was “inactive” each time. The Potency entry in [11] is “inactive”. Also, the call in test [15] was inactive.
Take `O=c1cc(-c2ccccc2)oc2cc(O)cc(O)c12`: the Potency in test [13] is 48.6 µM (active); in test [7], 54.5 µM (active); in [10] it was 54.5 µM (active); in [11], 48.6 µM (active). Further, the Potency entry in test [5], in test [6] and in test [8] was “inactive” throughout.
As for `CCOC(=O)c1ccc(C#Cc2ccc3c(c2)C(C)(C)CCS3)nc1`, the Potency result in [13], in test [5], in test [6], in test [16], in [7] and in [8] was “inactive” throughout. The Potency result in [17], in test [10], in [18], in test [19] and in test [12] was “inactive” throughout. In addition, the result in [15] was inactive. Besides, the Potency in [11] is 33.5 µM (active).
